# Results as given in PubChem BioAssay (NCATS).
# Records with an inconclusive call do not appear. Values without a mark were called inactive. Active and inactive are the calls of the source. The call rests on the fitted dose curve; in most records, active means well fitted inhibition curve with a large enough effect; inconclusive means small, poorly fitted or top-dose-only effect; inactive means flat fitted curve, though single readings scatter.
# System: astro (control astrocytes)
# Test: Drug repurposing screens with cells derived from glioblastoma tumor samples (AID 1345199); further: nearly all actives have a fitted effect of over 40% in size
# Conditions: viability, ATP luminescence, 48 h; series mostly up to 45.9 µM; activity, negative = cell killing: at the top concentration
# Protocol: CD133+ cells were isolated from GBM patient biopsies and cultured as neurospheres. Neurospheres from four patients were used to screen the NCATS pharmaceutical collection (NPC) library of approved drugs and bioactive compounds. […] The neurospheres were incubated with drugs for 48 hours in 1536-well format, then assayed with an ATP content cell viability assay. […] These hits were cherry picked to confirm activity in the four original GBM lines screened plus three other slower growing GMB lines (unable to yield enough cells for a full primary screen). Variable activities of the confirmed primary hits in the different GBM patient lines were observed. The patient line 206 responded to the greatest number of compounds and line 923 responded to the least amount of active compounds.
# On the % scale 0 is the no-effect control and ±100 the full control effect; potency means the concentration at half of the fitted maximal effect.
SMILES,"activity, negative = cell killing",Potency
COc1cc(CC(C)N)cc(OC)c1OC (stereo not given),-3.9% [at 108 µM],
Clc1ccc2c(c1)C(c1ccccc1)=NCc1nncn1-2,-9.67%,
C[C@]12CC[C@@H]3c4ccc(OC(=O)N(CCCl)CCCl)cc4CC[C@H]3[C@@H]1CC[C@@H]2OP(=O)(O)O,,10 µM (active)
CN[C@@H](C)Cc1ccccc1,-13.6% [at 91.6 µM],
CN1C[C@H](C(=O)N[C@]2(C)O[C@@]3(O)[C@@H]4CCCN4C(=O)[C@H](Cc4ccccc4)N3C2=O)C=C2c3cccc4[nH]cc(c34)C[C@H]21,-8.83%,
O=C1c2ccccc2C(=O)c2ccccc21,-11.2%,
C[C@H]1[C@@H]2Cc3ccc(O)cc3[C@@]1(C)CCN2C,-9.02% [at 231 µM],
NC(=O)c1cc([N+](=O)[O-])cc([N+](=O)[O-])c1,-12.4%,
O=[N+]([O-])O[C@H]1CO[C@H]2[C@@H]1OC[C@H]2O[N+](=O)[O-],0.374%,
COc1c2c(cc3c1OCO3)CCN(C)C2,-13.1% [at 21.2 µM],
CCN[C@@H](C)Cc1cccc(C(F)(F)F)c1,-0.222% [at 91.6 µM],
Clc1ccc(C(c2ccc(Cl)cc2)C(Cl)(Cl)Cl)cc1,-9.85%,
C[C@]12CCC(=O)C=C1CC[C@@H]1[C@H]3CC[C@](C)(O)[C@@]3(C)CC[C@@H]12,-29.9% [at 91.6 µM],
CC(=O)NC1CCSC1=O (stereo not given),,inactive
COc1cccc([C@@]2(O)CCCC[C@@H]2CN(C)C)c1,-18%,
C[N+]1(CCF)[C@@H]2CC[C@H]1CC(OC(=O)C(O)(c1ccccc1)c1ccccc1)C2 (stereo not given in full),-10.7%,
CCOC(=O)CC(SP(=S)(OC)OC)C(=O)OCC (stereo not given),,inactive
O=C(N/N=C/c1ccc([N+](=O)[O-])o1)c1cc([N+](=O)[O-])cc([N+](=O)[O-])c1O,-20.7%,
CC(=O)OCC1=C(C(=O)O)N2C(=O)[C@@H](N)[C@H]2SC1,-9.66% [at 21.2 µM],
COc1cc(CCN)cc(OC)c1OC,3.29% [at 108 µM],

SMILES,"activity, negative = cell killing",Potency
Cc1ncsc1CCCl,-9.62%,
CC(C)c1cccc(C(C)C)c1O,-22.4%,
CCc1cc2c(s1)-n1c(C)nnc1CN=C2c1ccccc1Cl,-25.3%,
CCCCC/C=C\C/C=C\C/C=C\C/C=C\CCCC(=O)NCC(=O)O,0.313% [at 4.17 µM],
O=C(O)/C=C\C(=O)O,-5.46%,
COc1ccc2c(c1OC)C(=O)O[C@H]2[C@@H]1c2cc3c(cc2CCN1C)OCO3,-14.1%,
Nc1nc(N)nc(NC2CC2)n1,-17.1%,
CC(C)(C)c1ccc(O)cc1,-11.7%,
COC(=O)C(c1ccccc1)C1CCCCN1 (stereo not given),-10%,
COP(=S)(OC)Oc1ccc(SC)c(C)c1,-13.2%,
CC(C)=CC1C(C(=O)OCN2C(=O)C3=C(CCCC3)C2=O)C1(C)C (stereo not given),-3.76%,
Nc1ccccc1C(=O)O,-7.13%,
CCCC(C)(COC(N)=O)COC(N)=O,-2.79%,
COc1cc(OC)c(OC)cc1C=O,1.14% [at 91.6 µM],
CCN(CC)C(=O)[C@@H]1C=C2c3cccc4[nH]cc(c34)C[C@H]2N(C)C1,,inactive
O=C(O)CCCc1ccc(N(CCCl)CCCl)cc1,-15.8%,
C[C@]12CCC(=O)C=C1CC[C@@H]1[C@@H]2CC[C@]2(C)C(=O)CC[C@@H]12,-21.4%,
CC(NC(C)(C)C)C(=O)c1cccc(Cl)c1 (stereo not given),-13.6%,
C=CCN1C[C@H](C)N([C@H](c2ccc(C(=O)N(CC)CC)cc2)c2cccc(OC)c2)C[C@H]1C,-18.1%,
[N-]=[N+]=CC(=O)OC[C@H](N)C(=O)O,-17.6%,
